# In PMC11062922 (Nature Chemical Biology, 2023):
# pIC50: −log10 of the molar value. Read-outs that look alike come from different tables or passages of the source.
# What was measured:
# [1] = tested on: GSK3A; design: species or system human, MV4-11 + K-562 + COLO205 + SK-N-BE2 + OVCAR-8; settings: read-out: apparent Kd, n = 1
# [2] = tested on: GSK3B; design: species or system human, MV4-11 + K-562 + COLO205 + SK-N-BE2 + OVCAR-8; settings: read-out: apparent Kd, n = 1
# [3] = tested on: PAK4; design: species or system human, MV4-11 + K-562 + COLO205 + SK-N-BE2 + OVCAR-8; settings: read-out: apparent Kd, n = 1
# [4] = tested on: PKN3; design: species or system human, MV4-11 + K-562 + COLO205 + SK-N-BE2 + OVCAR-8; settings: read-out: apparent Kd, n = 1;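 for pIC50: NanoBRET target engagement in HEK293T cells transiently expressing full-length PKN3 with C-terminal NanoLuc, displacement of fluorescent tracer K5 (500 nM), BRET read after 2 h equilibration at 37 °C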
# [5] = tested on: PKN3; settings: hek293t cells;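 for pIC50: NanoBRET target engagement in HEK293T cells transiently expressing full-length PKN3 with C-terminal NanoLuc, displacement of fluorescent tracer K5 (500 nM), BRET read after 2 h equilibration at 37 °C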
# [6] = tested on: AAK1; design: species or system human, MV4-11 + K-562 + COLO205 + SK-N-BE2 + OVCAR-8; settings: read-out: apparent Kd, n = 1
# [7] = tested on: BMP2K; design: species or system human, MV4-11 + K-562 + COLO205 + SK-N-BE2 + OVCAR-8; settings: read-out: apparent Kd; compound concentrations:100 nM and 1000 nM (sheet 'Samples'); n = 1
# [8] = tested on: CLK1; design: species or system human, MV4-11 + K-562 + COLO205 + SK-N-BE2 + OVCAR-8; settings: read-out: apparent Kd; compound concentrations:100 nM and 1000 nM (sheet 'Samples'); n = 1
# [9] = tested on: CLK4; design: species or system human, MV4-11 + K-562 + COLO205 + SK-N-BE2 + OVCAR-8; settings: read-out: apparent Kd; compound concentrations:100 nM and 1000 nM (sheet 'Samples'); n = 1
# [10] = tested on: CSNK2A1;CSNK2A3; design: species or system human, MV4-11 + K-562 + COLO205 + SK-N-BE2 + OVCAR-8; settings: read-out: apparent Kd, n = 1
# [11] = tested on: CSNK2A2; design: species or system human, MV4-11 + K-562 + COLO205 + SK-N-BE2 + OVCAR-8; settings: read-out: apparent Kd, n = 1
# [12] = tested on: FLT3; design: species or system human, MV4-11 + K-562 + COLO205 + SK-N-BE2 + OVCAR-8; settings: read-out: apparent Kd; compound concentrations:100 nM and 1000 nM (sheet 'Samples'); n = 1
# [13] = tested on: FLT4; design: species or system human, MV4-11 + K-562 + COLO205 + SK-N-BE2 + OVCAR-8; settings: read-out: apparent Kd; compound concentrations:100 nM and 1000 nM (sheet 'Samples'); n = 1
# [14] = tested on: GAK; design: species or system human, MV4-11 + K-562 + COLO205 + SK-N-BE2 + OVCAR-8; settings: read-out: apparent Kd; compound concentrations:100 nM and 1000 nM (sheet 'Samples'); n = 1
# [15] = tested on: MELK; design: species or system human, MV4-11 + K-562 + COLO205 + SK-N-BE2 + OVCAR-8; settings: read-out: apparent Kd; compound concentrations:100 nM and 1000 nM (sheet 'Samples'); n = 1
# [16] = tested on: NUAK1; design: species or system human, MV4-11 + K-562 + COLO205 + SK-N-BE2 + OVCAR-8; settings: read-out: apparent Kd; compound concentrations:100 nM and 1000 nM (sheet 'Samples'); n = 1
# [17] = tested on: PKN1; design: species or system human, MV4-11 + K-562 + COLO205 + SK-N-BE2 + OVCAR-8; settings: read-out: apparent Kd; compound concentrations:100 nM and 1000 nM (sheet 'Samples'); n = 1
# [18] = target: Q6ZSR9 (human, UniProt Q6ZSR9); design: species or system MV4-11 + K-562 + COLO205 + SK-N-BE2 + OVCAR-8; settings: read-out: apparent Kd; compound concentrations:100 nM and 1000 nM (sheet 'Samples'); n = 1
# [19] = tested on: RET; design: species or system human, MV4-11 + K-562 + COLO205 + SK-N-BE2 + OVCAR-8; settings: read-out: apparent Kd; compound concentrations:100 nM and 1000 nM (sheet 'Samples'); n = 1
# [20] = tested on: SIK2; design: species or system human, MV4-11 + K-562 + COLO205 + SK-N-BE2 + OVCAR-8; settings: read-out: apparent Kd; compound concentrations:100 nM and 1000 nM (sheet 'Samples'); n = 1
# [21] = compound concentrations:100 nM and 1000 nM (sheet 'Samples')
# [22] = compound concentrations: 100 nM and 1000 nM (sheet 'Samples'), CATDS: 1
# Chain of Q6ZSR9 (Q6ZSR9 whole entry, looked up): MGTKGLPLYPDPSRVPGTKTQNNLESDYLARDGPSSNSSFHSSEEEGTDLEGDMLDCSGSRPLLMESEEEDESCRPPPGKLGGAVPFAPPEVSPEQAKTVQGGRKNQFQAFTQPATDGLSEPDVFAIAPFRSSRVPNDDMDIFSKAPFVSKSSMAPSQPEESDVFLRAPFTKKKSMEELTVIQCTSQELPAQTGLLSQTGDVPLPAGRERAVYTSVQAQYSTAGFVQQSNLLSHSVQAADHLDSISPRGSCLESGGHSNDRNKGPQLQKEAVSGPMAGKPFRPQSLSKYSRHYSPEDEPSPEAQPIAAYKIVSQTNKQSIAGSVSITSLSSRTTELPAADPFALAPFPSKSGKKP
compound,measurement,setting,value
CCn1c(-c2nonc2N)nc2c(C#CC(C)(C)O)nc(OC[C@@H](N)c3ccccc3)cc21 [GSK938890A],potency estimated from few doses,"[1]; compound concentrations: 100 nM and 1000 nM (sheet 'Samples'), CATDS: 6.6915182583243901E-2",404 nM
same,potency estimated from few doses,"[2]; compound concentrations: 100 nM and 1000 nM (sheet 'Samples'), CATDS: 6.5310864553074097E-2",446 nM
same,potency estimated from few doses,"[3]; compound concentrations: 100 nM and 1000 nM (sheet 'Samples'), CATDS: 0.107853549418886",88.3 nM
same,potency estimated from few doses,"[4]; compound concentrations: 100 nM and 1000 nM (sheet 'Samples'), CATDS: 0.20749541918588199",23.6 nM
same,pIC50,"[5]; read-out: Average, SD, n = 4",7.01
same,pIC50,[5]; read-out: Rep 1,6.51
same,pIC50,[5]; read-out: Rep 2,7.51
same,pIC50,[5]; read-out: Rep 3,7.55
same,pIC50,[5]; read-out: Rep 4,7.65
O=C1NC(=O)C(N2CCc3ccccc32)=C1c1ccccc1Cl [SB-373598],potency estimated from few doses,[6]; [21],284 nM
same,potency estimated from few doses,[7],478 nM
same,potency estimated from few doses,[8],275 nM
same,potency estimated from few doses,[9],246 nM
same,potency estimated from few doses,[10]; [21],315 nM
same,potency estimated from few doses,[11]; [21],301 nM
same,potency estimated from few doses,[12],1500 nM
same,potency estimated from few doses,[13],478 nM
same,potency estimated from few doses,[14],167 nM
same,potency estimated from few doses,[1]; [21],104 nM
same,potency estimated from few doses,[2]; [21],177 nM
same,potency estimated from few doses,[15],1000 nM
same,potency estimated from few doses,[16],287 nM
same,potency estimated from few doses,[3]; [21],298 nM
same,potency estimated from few doses,[17],1180 nM
same,potency estimated from few doses,[4]; [21],566 nM
same,potency estimated from few doses,[18],280 nM
same,potency estimated from few doses,[19],239 nM
same,potency estimated from few doses,[20],192 nM
COc1cccc(NC(=O)NC2CCN(c3ccnc(Nc4cc(OC)c(OC)c(OC)c4)n3)C2)c1 (stereo not shown) [GSK1379763A],potency estimated from few doses,[6]; [22],1850 nM
Fc1ccc(-c2c(-c3ccncc3)[nH]c3cccnc23)cc1 [RO1153853-000],potency estimated from few doses,"[4]; compound concentrations: 100 nM and 1000 nM (sheet 'Samples'), CATDS: 0.27237296502427",55.8 nM
same,pIC50,"[5]; read-out: Average, SD, n = 4",5.63
same,pIC50,[5]; read-out: Rep 1,5.10
same,pIC50,[5]; read-out: Rep 2,6.02
same,pIC50,[5]; read-out: Rep 3,6.79
same,pIC50,[5]; read-out: Rep 4,6.53
O=C1N=C(Nc2ccccc2)S/C1=C\c1ccc2ncccc2c1 [RO4493940-000],potency estimated from few doses,"[10]; compound concentrations: 100 nM and 1000 nM (sheet 'Samples'), CATDS: 0.36155727747203598",291 nM
same,potency estimated from few doses,"[11]; compound concentrations: 100 nM and 1000 nM (sheet 'Samples'), CATDS: 0.44448936869789302",203 nM
CN1C[C@@H]2Cn3c(c(C4=C(c5cn(C)c6ccccc56)C(=O)NC4=O)c4ccccc43)C[C@H]2C1.Cl [RO0320234-001],potency estimated from few doses,[6]; [21],403 nM
same,potency estimated from few doses,[7],933 nM
same,potency estimated from few doses,[8],162 nM
same,potency estimated from few doses,[9],500 nM
same,potency estimated from few doses,[10]; [21],836 nM
same,potency estimated from few doses,[11]; [21],784 nM
same,potency estimated from few doses,[13],878 nM
same,potency estimated from few doses,[14],186 nM
same,potency estimated from few doses,[1]; [21],99 nM
same,potency estimated from few doses,[2]; [21],50.7 nM
same,potency estimated from few doses,[3]; [21],558 nM
same,potency estimated from few doses,[17],1970 nM
same,potency estimated from few doses,[4]; [21],1500 nM
same,potency estimated from few doses,[18],533 nM
same,potency estimated from few doses,[19],371 nM
same,potency estimated from few doses,[20],230 nM
Cl.Cl.NCC(C(=O)Nc1cc(Br)c(-c2ccnc3[nH]ccc23)s1)c1ccccc1.NCC(C(=O)Nc1cc(Br)c(-c2ccnc3[nH]ccc23)s1)c1ccccc1 (stereo not shown) [GSK1269851A],potency estimated from few doses,[6]; [21],84.4 nM
same,potency estimated from few doses,[7],126 nM
same,potency estimated from few doses,[8],449 nM
same,potency estimated from few doses,[9],1070 nM
same,potency estimated from few doses,[10]; [21],861 nM
same,potency estimated from few doses,[11]; [21],1130 nM
same,potency estimated from few doses,[12],1450 nM
same,potency estimated from few doses,[13],1230 nM
same,potency estimated from few doses,[14],63 nM
same,potency estimated from few doses,[1]; [21],109 nM
same,potency estimated from few doses,[2]; [21],417 nM
same,potency estimated from few doses,[15],2320 nM
same,potency estimated from few doses,[16],1200 nM
same,potency estimated from few doses,[3]; [21],736 nM
same,potency estimated from few doses,[17],1330 nM
same,potency estimated from few doses,[4]; [21],863 nM
same,potency estimated from few doses,[18],54.4 nM
same,potency estimated from few doses,[19],539 nM
same,potency estimated from few doses,[20],751 nM
CSc1c(C2=C(c3cn(C)c4ccccc34)C(=O)NC2=O)c2ccccc2n1C [RO0317340-000],potency estimated from few doses,[6]; [22],1170 nM
